Results reported in PubChem BioAssay (NCATS).
Records with an inconclusive call do not appear. A call without a number means that no potency is given here. The source made the active and inactive calls. Calls come from the whole dose curve; as a rule, active = well fitted inhibition curve with a large enough effect; inconclusive = small, poorly fitted or top-dose-only effect; inactive = flat fitted curve, though single readings scatter.

system: CP201; assay: qHTS profiling for inhibitors of Plasmodium falciparum proliferation (AID 504749); note: nearly all actives have a fitted effect of over 60% in size; settings: P. falciparum in erythrocytes, SYBR Green DNA, 72 h; series mostly up to 28.7 µM
In short: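 SYBR Green fluorescence of parasite DNA, read after lysis and overnight dark incubation, measured growth over 72 h in erythrocyte culture at 0.3% parasitemia and 2.5% hematocrit. Data normalised to DMSO and 0.29 uM artemisinin, with plate-drift correction.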
Potency is the fitted concentration of half-maximal effect.

SMILES	Potency
CN(C)CCCSc1ccccc1NC(=O)/C=C/c1ccccc1	inactive
O.O.O.O.O.O.O.O=S(=O)([O-])[O-].[Co+2]	7.57 µM (active)
CN1C(C(=O)Nc2ccccn2)C(=O)c2sc(Cl)cc2S1(=O)=O (centres undefined)	inactive
c1ccc2c(c1)OCC(CN1CCCCC1)O2 (centres undefined)	inactive
COc1ccc(C(=O)c2ccc(C)cc2)c(O)c1	inactive
N=C(N)c1ccc(/C=C/c2ccc(C(=N)N)cc2O)cc1	12 µM (active)
CCCOc1cc(N)ccc1C(=O)OCCN(CC)CC	inactive
Cc1ncc[nH]1	inactive
C[C@]12CCC(=O)C[C@@H]1CC[C@@H]1[C@@H]2CC[C@]2(C)C=CC[C@@H]12	inactive
CN(C)C(=O)CCSC(SCCC(=O)O)c1cccc(/C=C/c2ccc3ccc(Cl)cc3n2)c1 (centres undefined)	inactive
CC(=O)Nc1ccc(NC(=S)NC(=O)c2ccc(C(C)(C)C)cc2)cc1	inactive
COc1cc(C)c(/C=C/C(C)=C/C=C/C(C)=C/C(=O)O)c(C)c1C	inactive
O=P(O)(O)OP(=O)(O)O	inactive
CCOC(=O)C1=C(COCCN)NC(C)=C(C(=O)OC)C1c1ccccc1Cl (centres undefined)	inactive
COc1ccc2c(=O)c(C)c(-c3ccccc3)oc2c1CN(C)C	inactive
Cc1c(C)c2c(c(C)c1OC(=O)CCC(=O)O)CC[C@@](C)(CCC[C@H](C)CCC[C@H](C)CCCC(C)C)O2	inactive
CCCCO	inactive
C[C@H](CCCC(C)(C)O)[C@H]1CC[C@H]2[C@@H]3CC=C4C[C@@H](O)CC[C@]4(C)[C@H]3CC[C@]12C	inactive
O=C(CCCN1CCN2CCCC2C1)c1ccc(F)cc1 (centres undefined)	inactive
COC(=O)[C@@H](N)CS	inactive

SMILES	Potency
O=C(O)CCC(=O)c1ccc(-c2ccccc2)cc1	inactive
CC(C)=CCC/C(C)=C/C=C/C(C)=C/C=C/C(C)=C/C=C/C=C(C)/C=C/C=C(C)/C=C/C=C(\C)CCC=C(C)C	inactive
Cc1cc(-c2ccc(N=Nc3c(S(=O)(=O)O)cc4cc(S(=O)(=O)O)cc(N)c4c3O)c(C)c2)ccc1N=Nc1c(S(=O)(=O)O)cc2cc(S(=O)(=O)O)cc(N)c2c1O	inactive
C[C@H](N)C(=O)N[C@@H](C)P(=O)(O)O	inactive
Cc1ncc(C[n+]2csc(CCO)c2C)c(N)n1	inactive
O=C(OCc1ccccc1)c1cccnc1	inactive
CC(C)NCC(O)COc1ccccc1-n1cccc1 (centres undefined)	inactive
Nc1ccc(N=Nc2ccccc2)c(N)n1	inactive
Cn1c(O)c(N=NC(N)=S)c2ccccc21	inactive
CCCc1nc(C(C)(C)O)c(C(=O)OCc2oc(=O)oc2C)n1Cc1ccc(-c2ccccc2-c2nn[nH]n2)cc1	inactive
CC(=O)Oc1cccc2c1C(=O)c1c(OC(C)=O)cc(C(=O)O)cc1C2=O	inactive
O=P(O)(O)OC[C@H](O)CO	inactive
C/C=C/C=C/C(=O)O	inactive
Cn1c(=O)c2c(ncn2CCOC(=O)C(C)(C)Oc2ccc(Cl)cc2)n(C)c1=O	inactive
Cc1cc(C(=O)NCCc2ccc(S(=O)(=O)NC(=O)NN3CCCCCC3)cc2)no1	inactive
CCC(=O)c1ccc2c(c1)N(CCCN1CCN(CCO)CC1)c1ccccc1S2	15.1 µM (active)
O=C(OC1C[C@@H]2CC3C[C@H](C1)N2CC3=O)c1c[nH]c2ccccc12 (some centres undefined)	inactive
O=C(O)CC/C=C\CC[C@@H]1[C@@H](N2CCCCC2)[C@@H](O)C[C@@H]1OCc1ccc(-c2ccccc2)cc1	inactive
CCN(CC)CCOc1ccc2nc(N(C)C)sc2c1	inactive
